Most compounds without a hit are left out; they make up all but 19% or so of the library.
TDP1 block – blocks human tyrosyl-DNA phosphodiesterase 1 | Potency, µM (titrated, usually from 130 µM), without a hit: at the highest dose activity change, negative = inhibition, hits mostly inhibitors | recombinant TDP1, AlphaScreen DNA substrate cleavage | 350,000 compounds, 0.28% hits; note: potency is the fitted concentration of half-maximal effect; nearly all actives have a fitted effect of over 40% in size
Target sequence (Q9NUW8 whole entry, looked up): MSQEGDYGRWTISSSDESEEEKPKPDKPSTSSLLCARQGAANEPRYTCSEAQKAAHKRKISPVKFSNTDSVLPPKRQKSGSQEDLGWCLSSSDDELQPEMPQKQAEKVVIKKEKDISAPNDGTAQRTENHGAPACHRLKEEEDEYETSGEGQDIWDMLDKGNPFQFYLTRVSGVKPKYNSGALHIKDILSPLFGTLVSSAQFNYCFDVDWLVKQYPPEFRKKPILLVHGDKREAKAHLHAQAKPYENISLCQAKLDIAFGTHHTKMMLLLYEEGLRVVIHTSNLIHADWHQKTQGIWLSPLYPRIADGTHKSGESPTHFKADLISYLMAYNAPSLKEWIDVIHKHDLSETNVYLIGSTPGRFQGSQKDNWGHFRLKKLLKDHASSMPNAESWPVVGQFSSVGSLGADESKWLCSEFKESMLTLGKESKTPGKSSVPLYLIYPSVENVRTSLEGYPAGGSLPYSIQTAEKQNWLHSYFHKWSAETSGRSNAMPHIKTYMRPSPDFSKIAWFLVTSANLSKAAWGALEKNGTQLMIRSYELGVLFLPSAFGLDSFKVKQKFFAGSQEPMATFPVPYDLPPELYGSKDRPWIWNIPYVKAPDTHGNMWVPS
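Compounds were preincubated with Tdp1 (1 nM final) for 15 min at room temperature before substrate (15 nM final) started a 5 min reaction; beads (10 ug/ml final) were then added for 10 min before AlphaScreen detection.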
IL1B secr inh – inflammasome signaling inhibition, IL-1 beta readout. activity change, % at 57.5 µM. THP-1 LPS/ATP IL-1B secretion, AlphaLISA, 16 h; stronger effect = lower value. AID 743279. 360,000 compounds, 4.7% hits; in the data active = activity change below about -50%; inconclusive = mostly about -30% to -49%
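Secreted IL-1B measured by AlphaLISA bead assay after 16 h compound exposure of THP-1 cells; compounds (final up to 57.5 uM) added 1 h before LPS (250 ng/mL) and ATP (1.25 mM) stimulation; lower signal means less secretion.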
ELG1 DNA repair – blocks ELG1-dependent DNA repair in HEK293T cells | 330,000 compounds, 2.3% hits | HEK293T ELG1-luciferase reporter, luminescence, 16 h; DNA damage induced by 5-fluorouridine | Potency, µM (top dose mostly 46.1 µM), inactives show at the highest dose activity change, negative = inhibition, actives largely listed as inhibitors | AID 504467; note: potency is the fitted concentration of half-maximal effect; nearly all actives have a fitted effect of over 55% in size
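HEK293T cells expressing luciferase-tagged ELG1 (2,000/well) received 5-Fluorouridine plus compound or DMSO for 16 hr at 37 °C. Luciferase was read by ONE-Glo luminescence after 30 min at room temperature.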
Giardia killer – kills Giardia lamblia. Giardia lamblia trophozoite viability. activity change, % at 7.66 µM, hits read low. 340,000 compounds, 0.15% hits; in the data active = activity change below about -80%; inconclusive = between about -30% and that limit;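 note: parasites exposed to compound for two days anaerobically before the ATP read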
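Luminescent ATP signal served as the viability read-out, measured 15-30 min after adding ATP detection reagent to trophozoites that had been incubated with compounds for 48 hrs at 37 deg C anaerobically at 100 cells/well.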
TDP1 cell CPT – DT40-hTDP1 cell growth loss with CPT. chicken DT40 Tdp1-/-;hTDP1 cells + 20 nM CPT, ATP luminescence, 48 h. Potency, µM (doses to about 46.2 µM), inactives show at the highest dose activity change, negative = growth inhibition, actives largely listed as inhibitors. 420,000 compounds, 12% hits. AID 686979; note: potency is the fitted concentration of half-maximal effect; nearly all actives have a fitted effect of over 55% in size
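Chicken DT40 Tdp1-/- cells complemented with human TDP1, 400 cells/well, exposed to compounds plus 20 nM camptothecin for at least 48 h at 37 C; viability read as ATP content by CellTiter-Glo luminescence.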
DT40 TDP1 no CPT – qHTS for Inhibitors of human tyrosyl-DNA phosphodiesterase 1 (TDP1): qHTS in cells in absence of CPT. DT40 Tdp1-/- hTDP1 cells, no CPT, ATP luminescence, 48 h. Potency, µM (highest dose often 46.2 µM), for inactives: at the top dose activity change, negative = growth inhibition, usual class: inhibitors. 420,000 compounds, 15% hits; note: potency is the fitted concentration of half-maximal effect; nearly all actives have a fitted effect of over 55% in size
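Cells were dispensed at 400 per well, compounds added by pin tool, plates incubated ≥48 hr at 37 °C, then CellTiter-Glo added for 30 min at room temperature before luminescence reading. Line: DT40 Tdp1-/- complemented with hTDP1; camptothecin omitted.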
* = called active by the depositor; i = inactive; u = inconclusive; x = no result given; [ ] = remark or other dose. Unless noted, calls come from the whole dose curve; as a rule, active = well fitted curve in the direction sought with a large enough effect; inconclusive = small, poorly fitted or top-dose-only effect, or another doubt; inactive = no such curve, though single readings can be large; an effect the other way counts as inactive or inconclusive. % is set by controls: 0 for no effect and ±100 for the full control effect.

SMILES | TDP1 block | IL1B secr inh | ELG1 DNA repair | Giardia killer | TDP1 cell CPT | DT40 TDP1 no CPT
Cc1cnc2c(c1SCC(=O)NCc1ccccc1Cl)c(=O)n(C)c(=O)n2C | 0% | x | x | x | -14% | -19%
CC1=NN(c2ccccc2)C(=O)/C1=C/N(C)C | 8% | 9 | 0% | -11 | u | 4%
O=C1CS/C(=N/N=C/c2cccs2)N1Cc1ccc(F)cc1 | 2% | 24 | 21µM* | 24 | 18µM* | u
COc1ccc(Nc2nc(N3CCCCC3)c3ccccc3n2)cc1 | 6% | -101* | -1% | -6 | 18µM* | 18µM*
COc1ccc(/C=C(/C#N)c2nc(-c3cc4ccccc4oc3=O)cs2)cc1 | 0%[12.3 µM] | x | x | x | u | 15µM*
COC(=O)N1[C@H](C)C=C[C@]1(Cc1ccccc1)C(=O)NCc1ccc(N(C)C)cc1 | 12% | x | x | x | x | x
CCc1ccc(S(=O)(=O)c2cn(C)c3cc(F)c(F)cc3c2=O)cc1 | 1% | x | x | x | -23% | u
Cc1cc([N+](=O)[O-])ccc1-c1ccc(/C=N/NC(=O)c2ccc(Br)o2)o1 | 4% | u | -12% | 18 | u | u
COc1ccc(-c2nc(C)c(CCNC(=O)c3cccc(C)c3)s2)cc1OC | 3% | x | x | x | x | x
Cc1ccc(OCc2nnc(SCc3cc(=O)[nH]c4ccccc34)n2-c2ccccc2)cc1 | -7% | u | u | 3 | u | 23µM*
COc1cc2ccccc2cc1C(=O)Nc1ccc(Cc2ccncc2)cc1 | 12% | -72* | 0% | 8 | 18µM* | 26µM*
CC(NC(=O)Nc1ccccc1C(F)(F)F)c1c(-n2cccc2)sc2c1CCCC2 (centres undefined) | 11% | x | x | x | u | 10µM*
Cc1cccc(C)c1NC(=O)CCCSc1nnc(-c2ccc(Cl)cc2)n1-c1ccccc1 | -3% | i | 21µM* | 3 | 23µM* | 16µM*
Cc1cccc(C(=O)Nc2c(C(=O)NCc3ccc(Cl)cc3)sc3nc(C)cc(C)c23)c1 | -2% | x | x | x | 16µM* | 26µM*
CC(=O)Nc1scc(-c2ccccc2)[n+]1-c1ccc(C)cc1 | 2% | -20 | -24% | -11 | 15µM* | 13µM*
COc1ccc(CN(C)CC(=O)Nc2ccc(Cl)cc2C(F)(F)F)c(OC)c1 | -8% | -13 | -6% | -12 | 21µM* | 16µM*
CCCn1c(C)nc2c(NCCN3CCOCC3)nc(C)nc21 | 2% | x | x | x | x | x
C=CS(=O)(=O)c1sc(Cl)c(N2CCOCC2)c1[N+](=O)[O-] | 3% | -112* | -11% | 3 | 1.6µM* | 2.9µM*
O=C(CN1CCCC1)Nc1ccc(-c2nc3cc(NC(=O)CN4CCCC4)ccc3o2)cc1 | -10% | -56* | u | 26 | 18µM* | 12µM*
N#Cc1ccc(C(=O)NCC(c2ccco2)N2CCCCC2)cc1 (centres undefined) | -2% | 8 | 1% | u | 4% | 5%
Cc1cccc(NC(=S)NC(C)(C)CC(C)(C)C)c1 | 3% | -23 | u | -9 | -1% | 18µM*
Cc1cc(C(=O)Nc2cccc3ccccc23)c(C)o1 | x | -11 | u | u | 23µM* | -22%
Cc1cccc(NC(=O)c2cccc([N+](=O)[O-])c2O)c1C | x | 5 | x | u | 16µM* | 13µM*
CC1(C(=O)NS(=O)(=O)c2ccc(Cl)s2)CCN1C(=O)Cc1ccc(Cl)cc1Cl (centres undefined) | x | 22 | x | x | -14% | -4%
COc1ccccc1N1CCN(C(=O)c2cc(S(=O)(=O)N3CCC(C)CC3)cn2C)CC1 | 8% | x | x | x | 21µM* | u
SMILES | TDP1 block | IL1B secr inh | ELG1 DNA repair | Giardia killer | TDP1 cell CPT | DT40 TDP1 no CPT
Cc1ccc(NC(=O)c2ccc(NC(=O)N3CCSc4ncccc43)cc2)cc1Cl | 3% | x | x | x | 16µM* | 12µM*
CC1CCN(c2oc(-c3ccc(F)cc3)nc2C#N)CC1 | x | u | u | -6 | 2% | -27%
CC(C)CCN(Cc1ccco1)C(=O)Cn1ncc2c([nH]c3ccccc32)c1=O | 0% | x | x | x | u | u
O=C(CN1CCN(S(=O)(=O)c2ccc(F)cc2)CC1)Nc1ccccc1C(=O)NC1CC1 | 6% | 11 | -7% | -16 | -20% | u
CCOC(=O)N/N=C(/C)c1ccc([N+](=O)[O-])o1 | -6% | x | -12% | x | x | x
CCOc1ccc2oc(C(=O)Nc3cc(C)ccn3)c(C)c2c1 | 1% | -24 | u | -25 | u | u
Cc1cccc(C)c1OC(=O)CSc1nnc(-c2ccc3c(c2)OCO3)o1 | 9% | x | x | x | -21% | -18%
Cn1c(C(=O)NCCc2ccccc2)cc2cc(S(=O)(=O)N3CCCCC3)ccc21 | 5% | x | x | x | 15µM* | u
CC(C)COC(=O)N1CCCCC1c1cc(C(=O)Nc2ccc3c(c2)OCO3)no1 (centres undefined) | x | -19 | x | x | -58% | -51%
O=C(c1ccc(N2CCOCC2)c([N+](=O)[O-])c1)N1CCCC(C(F)(F)F)C1 (centres undefined) | x | -6 | 5% | -9 | -20% | -25%
Cc1ccc(C)c(NC(=O)c2cc(C)nc3ccccc23)c1 | x | 16 | -9% | 43 | -24% | u

High-throughput results (PubChem)
